This is a sample that favours compounds with a hit; in the whole collection about 3.5% have one here.
BoNT A protease: BoNT/A light chain protease inhibitors, primary screen, biochemical, flow cytometry, MLPCN library; AID 588499, 2011; multiplex microsphere protease substrate cleavage; hit rate 0.17% among 360,000; Botulinum neurotoxin type A light chain protease (Clostridium botulinum A str. ATCC 3502); inhibition, % at 10 µM; also: plate controls were buffer without enzyme for full effect and enzyme alone for no effect
BJeLR lethal: MLPCN primary cell-based screen for lethality selective to Ras in HRASV12 cells; BJeLR (HRASV12) viability, CellTiter-Glo ATP luminescence, 48 h; inhibition, % (test concentration not listed); hit rate 0.17% among 300,000; in the data active = inhibition above about 50%; inconclusive = no clear call, values can overlap the other calls
Bead autofluor: flagged as autofluorescent in microsphere protease counterscreen | fluorescence intensity (concentration not given with the values) | hit rate 3.1% among 360,000 | compound autofluorescence counterscreen, microsphere flow cytometry; active compounds read high; in the data active = fluorescence intensity above about 16000; inconclusive = no clear call, values can overlap the other calls
Anthrax LF inh2: Bacillus anthracis LF protease inhibitors, primary screen, biochemical, multiplex microsphere, MLPCN library; Lethal factor (Bacillus anthracis), P15917; multiplex microsphere protease cleavage assay; inhibition, % at 10 µM; hit rate 0.12% among 360,000; AID 588501, 2011; also: plate controls were buffer without enzyme for full effect and enzyme alone for no effect
BoNT-F LC inh: BoNT/F light chain protease inhibitors, primary screen, biochemical, flow cytometry, MLPCN library | AID 588497, 2011 | inhibition, % at 10 µM | Multiplex microsphere protease cleavage assay | Botulinum neurotoxin type F light chain protease (Clostridium botulinum) | hit rate 0.22% among 360,000; in the data active = inhibition above about 35%, passing the limit was not always enough; inconclusive = no clear call, values can overlap the other calls; also: plate controls were buffer without enzyme for full effect and enzyme alone for no effect
Starred values were filed as active, the others as inactive; ? = inconclusive; nt = no result shown. Rule as the data show it, unless noted: active = inhibition above about 30%; inconclusive = no clear call, values can overlap the other calls; inactive = below that.

SMILES	BoNT A protease	BJeLR lethal	Bead autofluor	Anthrax LF inh2	BoNT-F LC inh
CCCc1c(O)nc(SCCN(CC)CC)n(C(=O)c2ccccc2)c1=O	-2.6	-29.3	23987*	-0.2	-4.6
Cc1ccsc1C(=O)N1CCCC(C)(C(=O)NS(=O)(=O)C2CC2)C1 (stereo not drawn)	-0.4	nt	3445	-6.9	-5.4
Cc1nc(N)nc(N)c1-c1ccc(Cl)c(Cl)c1	2.1	nt	10324	3.8	12.8
CCNC(=O)C1CCCN(C(=O)c2ccc(C#N)cc2)CC1 (stereo not drawn)	-0.1	nt	3787	0.8	-1.8
CC(C)(C)N(Cc1ccc2c(c1)OCO2)C(=O)/C=C\S(=O)c1ccccc1 (stereo not drawn)	0.0	nt	3128	-13.2	-2.7
CCOc1ccccc1NC(=O)Nc1cccc(C(C)=O)c1	-0.3	-1.3	23270*	-1.4	0.3
O=C(CSc1ncnc2nc[nH]c12)c1ccc2ccccc2c1	-0.2	-0.4	2541	-2.8	-3.7
CCN(CCCNC(=O)COc1cc(=O)n(C)c2ccccc12)c1ccccc1	2.0	-0.6	8949	4.8	0.8
NC(Cc1ccc(Cl)cc1)c1csc(Nc2ccc(C(F)(F)F)cn2)n1 (stereo not drawn)	0.0	nt	3388	-4.7	-19.8
CC(C)C(c1nnnn1C1CCCC1)N(C)C1CCCCC1 (stereo not drawn)	?	5.9	20923*	-0.2	-3.6
COc1cc2cc(C(=O)NC(C)c3cccc4ccccc34)c(N)nc2cc1OC (stereo not drawn)	0.5	nt	4282	-3.5	-2.0
CC(C)c1ccc(NC(=O)c2ccc3c(c2)C(=O)N(Cc2cccnc2)C3=O)cc1	4.1	5.3	5574	-1.3	7.9
Cc1nn(Cc2cccc(C(=O)O)c2)c(C)c1[N+](=O)[O-]	0.4	-9.3	4372	-2.6	-2.1
CC1=C(C#N)C(NC(=O)C2CCCCC2)(C(F)(F)F)C(=O)N1 (stereo not drawn)	0.2	1.4	22461*	-3.8	3.2
O=C(c1ccc2c3n(nc2c1)-c1ccccc1CO3)N1CCCCC1	0.7	59.5*	3299	-0.1	1.2
COc1ccccc1NC(=O)C1CCCN(c2nc(C)cc(C)n2)C1 (stereo not drawn)	-0.9	-3.2	9034	-2.5	-0.4
COC(=O)C(O)(c1ccc(NC(=S)NC(=O)c2ccccc2)cc1)C(F)(F)F (stereo not drawn)	-3.1	9.7	16903*	-1.0	-3.4
CCNC(=O)CSc1nnc(-c2ccc(OC)cc2)n1CC(C)C	3.3	-4.9	21420*	-10.1	2.5
CSc1ccccc1NC(=O)c1c(C)noc1C	-5.1	-2.2	22017*	-1.1	-5.6
COc1ccc(C2C(C(C)=O)=C(O)C(=O)N2CCc2ccccc2)c(OC)c1 (stereo not drawn)	-0.4	-5.7	16192*	-1.3	-3.8
Cc1cc(C)c(S(=O)(=O)N2CCCCC2CCNC(=O)C(=O)NC2CC2)c(C)c1 (stereo not drawn)	nt	9.9	nt	nt	nt
CCC(C)n1nnc2c(=O)oc3ccccc3c21 (stereo not drawn)	0.4	-5.1	23717*	0.1	-1.1
COc1ccc(Cn2c(=S)[nH]c3cc(OC)c(OC)cc3c2=O)cc1	-0.2	5.3	3250	-1.9	2.7
CC1(C)CC(=O)C2=C(C1)N(c1ccc(F)cc1)C(=O)C2(O)C(F)(F)F (stereo not drawn)	-6.4	-6.5	22420*	-0.5	-6.6
CC(=O)Nc1ccc(-c2nnc(SCc3c(C)cc(C)cc3C)n2C)cc1	0.0	-5.1	23890*	0.0	-3.2
SMILES	BoNT A protease	BJeLR lethal	Bead autofluor	Anthrax LF inh2	BoNT-F LC inh
[O-][n+]1onc2c1CCc1c-2nn(-c2ccccc2Cl)[n+]1[O-]	-0.3	-15.3	11143	-3.9	-12.4
CC(C)NC(=O)CSc1nc2ccccc2n1-c1ccccc1	-0.4	-0.4	22704*	0.8	-2.1
Cc1cc2oc(=O)cc(Cn3ccnc3)c2cc1C	-1.9	2.7	16965*	-3.0	-4.0
Cc1cc(C)nc(N2CCCC(C(=O)Nc3ccc4c(c3)OCO4)C2)n1 (stereo not drawn)	-1.5	-4.8	20510*	-1.2	-2.7
O=C(NCc1cccnc1)c1ccccn1	2.3	-9.9	22039*	0.7	2.3
CCOC(=O)N1CCN(C(=O)CSCC(=O)Nc2nc(-c3ccc(Cl)s3)cs2)CC1	0.6	2.5	22328*	-0.1	-0.6
CCOC(=O)N1CCN(C(=O)COC(=O)C2CCN(S(=O)(=O)c3ccc(C)c(C)c3)CC2)CC1	0.7	10.8	5912	0.2	0.9
Cc1ccc(-n2nc(C)cc2NC(=O)COc2cc(C)cc3oc(=O)c4c(c23)CCC4)cc1	0.7	0.9	22051*	-0.7	2.7
Cc1cnc(NC(=O)CSc2nnc(-c3ccncc3)n2C2CCCCC2)s1	1.5	5.7	8785	-2.6	2.7
Cc1ccc(N2C(=O)N(CC(=O)NCc3ccc(Cl)cc3)C(=O)C2C)cc1 (stereo not drawn)	-1.1	-0.8	5067	-0.3	-27.3
COc1ccccc1N1CCN(Cc2ccccc2)CC1	0.3	8.1	3689	5.3	-26.4
Cc1nnc(SCC(=O)N(Cc2ccccc2)C(C)C)n1-c1ccccc1	0.4	-3.9	3419	0.7	7.2
CN(C)/C=N/c1c(C(=O)NCc2ccccc2)nnn1Cc1ccccc1	7.8	-10.5	18876*	1.9	11.5
CCOc1cc(C2c3c(n[nH]c3C)C(=O)N2c2ccc(Br)cc2)ccc1O (stereo not drawn)	0.1	-4.9	3428	-6.6	50.7*
O=C(O)C1CCCCC1C(=O)Nc1ccc(F)cc1F (stereo not drawn)	4.9	2.7	20999*	-3.1	2.9
Nc1nnc(SCc2ccc(F)cc2)s1	?	-3.8	23088*	-0.5	-1.0
O=C(OCC#CCSc1nnc(-c2cccc3ccccc23)o1)c1ccc(Br)cc1	0.3	nt	3587	-2.3	-3.1
CCOC(=O)C(=CNc1ccc(Cl)cn1)C(=O)OCC	0.4	1.8	5193	6.5	0.7
COC(=O)CC1NCCNC1=O (stereo not drawn)	0.7	-12.3	9025	-8.1	3.9
COC(=O)C(O)(CC(=O)Nc1ccc(C)c(F)c1)C(F)(F)F (stereo not drawn)	?	6.7	16452*	2.4	15.0
COCCNC(=O)COC(=O)/C=C/c1cnc2ccccc2n1	7.8	3.7	17342*	-8.9	9.2
COc1cccc(NC(=O)CCN2CCN(C)CC2)c1	0.2	-7.2	10190	-2.2	-7.5
CCn1c(SCC(=O)Nc2cc(C(C)(C)C)nn2-c2ccccc2)nnc1-c1cccs1	-0.2	3.5	1983	-1.7	0.1
O=S1(=O)CC(N2CC=CC2)CN1Cc1cn(Cc2cccc(C(F)(F)F)c2)nn1 (stereo not drawn)	-0.7	nt	4137	-1.5	-1.6
